# Results published in the supplement of paper PMC9262897, “Low-cost anti-mycobacterial drug discovery using engineered E. coli” (Nature Communications, 2022).
# Where a name gives a salt, the structure may show the parent alone. ± gives the standard deviation of the averaged measurements.
# How the values were obtained:
# Experiment in all cases: growth (OD600 after 10 h); higher = more growth (less inhibition)
# [1] = test system: E. coli TESEC Alr+ wild-type control; settings: compound 0.1 mM; raw OD600 reference: median of DMSO wells 0.241, cell-free background 0.041
# Experimental: (§1)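 TESEC Mtb Alr E. coli, or the Alr+ wild-type control, in 384-well plates with Prestwick library compounds at 0.1 mM and 1% DMSO, across arabinose induction levels of 1E3 to 1E7 nM. Growth is read as OD600 after 10 h at 37 °C in triplicate biological replicates.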
# E. coli TESEC Mtb Alr [2] = settings: compound 0.1 mM
# Experimental: as §1
# E. coli TESEC Mtb Asd = settings: compound 0.1 mM
# Experimental: (§2)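 TESEC E. coli strains in which the native enzyme is deleted and replaced by arabinose-inducible Mtb Asd, DapB, CysH or TrpD, each grown in its selective medium. Strains were screened against the Prestwick library at 0.1 mM and 1% DMSO in 384-well format at low and high arabinose induction. Growth is read as OD600 after 10 h in triplicate.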
# E. coli TESEC Mtb Alr [3] = settings: compound 0.1 mM; remark: listed apart in the source
# Experimental: (§3)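 TESEC Mtb Alr E. coli (ΔaraC ΔtolC ΔentC Δalr ΔdadX, arabinose-inducible Mtb Alr) or the Alr+ wild-type control strain, grown in defined M9-fructose medium without D-alanine in 96-well plates with Prestwick library compounds at 0.1 mM and 1% DMSO. Low Alr induction is 0.1 µM arabinose and high induction is 10 mM arabinose.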
# [4] = test system: E. coli TESEC Alr+ wild-type control; settings: compound 0.1 mM; raw OD600 reference: median of DMSO wells 0.49, cell-free background 0.052
# Experimental: as §3
# E. coli TESEC Mtb DapB = settings: compound 0.1 mM
# Experimental: as §2
# [5] = arabinose 1000 nM, raw OD600 reference: median of DMSO wells 0.294, cell-free background 0.041
# [6] = arabinose 10000 nM, raw OD600 reference: median of DMSO wells 0.264, cell-free background 0.041
# [7] = arabinose 100000 nM, raw OD600 reference: median of DMSO wells 0.201, cell-free background 0.041
# [8] = arabinose 1000000 nM, raw OD600 reference: median of DMSO wells 0.193, cell-free background 0.041
# [9] = arabinose 10000000 nM, raw OD600 reference: median of DMSO wells 0.146, cell-free background 0.041
# [10] = arabinose induction (level): High, raw OD600 reference: median of DMSO wells 0.331, cell-free background 0.041
# [11] = arabinose induction (level): Low, raw OD600 reference: median of DMSO wells 0.417, cell-free background 0.041
# [12] = arabinose 100 nM, raw OD600 reference: median of DMSO wells 0.413, cell-free background 0.052
# [13] = arabinose 10000000 nM, raw OD600 reference: median of DMSO wells […], cell-free background 0.052
# [14] = arabinose induction (level): High, raw OD600 reference: median of DMSO wells […], cell-free background 0.041
# [15] = arabinose induction (level): Low, raw OD600 reference: median of DMSO wells 0.227, cell-free background 0.041
SMILES,growth [1],growth (E. coli TESEC Mtb Alr [2]; [5]),growth (E. coli TESEC Mtb Alr [2]; [6]),growth (E. coli TESEC Mtb Alr [2]; [7]),growth (E. coli TESEC Mtb Alr [2]; [8]),growth (E. coli TESEC Mtb Alr [2]; [9]),growth (E. coli TESEC Mtb Asd; [10]),growth (E. coli TESEC Mtb Asd; [11]),growth (E. coli TESEC Mtb Alr [3]; [12]),growth (E. coli TESEC Mtb Alr [3]; [13]),growth [4],growth (E. coli TESEC Mtb DapB; [14]),growth (E. coli TESEC Mtb DapB; [15])
CNC(=O)c1c(I)c(C(=O)NCC(=O)Nc2c(I)c(C(=O)O)c(I)c(C(=O)NCCO)c2I)c(I)c(N(C)C(C)=O)c1I [Ioxaglic acid],0.239 ± 0.0087,0.2972 ± 0.0024,0.28 ± 0.0056,0.219 ± 0.0065,0.215 ± 0.015,0.139 ± 0.0059,0.343 ± 0.027,0.359 ± 0.048,0.426 ± 0.0094,0.3518 ± 0.0018,–,–,–
CCCCC(=O)N(Cc1ccc(-c2ccccc2-c2nnn[nH]2)cc1)[C@H](C(=O)O)C(C)C [Valsartan],0.249 ± 0.013,0.307 ± 0.0036,0.27 ± 0.0035,0.213 ± 0.02,0.193 ± 0.014,0.151 ± 0.0071,0.291 ± 0.042,0.396 ± 0.047,0.422 ± 0.016,0.339 ± 0.012,–,–,–
CCN(CC)CCNc1ccc(CO)c2sc3ccccc3c(=O)c12 [Hycanthone],0.0743 ± 0.0024,0.0851 ± 0.0084,0.0559 ± 0.00057,0.1 ± 0.0034,0.0552 ± 0.00075,0.0769 ± 0.0069,0.0901 ± 0.025,0.075 ± 0.0065,0.365 ± 0.042,0.232 ± 0.033,–,–,–
COC(=O)C1=C(C)NC(C)=C(C(=O)OC2CCCN(Cc3ccccc3)C2)C1c1cccc([N+](=O)[O-])c1 (stereo not drawn) [Benidipine hydrochloride],0.184 ± 0.005,0.148 ± 0.005,0.177 ± 0.012,0.168 ± 0.011,0.107 ± 0.0056,0.119 ± 0.024,0.162 ± 0.0021,0.157 ± 0.0085,0.353 ± 0.018,0.122 ± 0.028,0.295 ± 0.015,–,–
CC(Oc1c(Cl)cccc1Cl)C1=NCCN1 (stereo not drawn) [Lofexidine],0.211 ± 0.008,0.27 ± 0.0089,0.259 ± 0.016,0.179 ± 0.015,0.172 ± 0.0071,0.139 ± 0.0016,0.261 ± 0.069,0.464 ± 0.093,0.406 ± 0.0098,0.331 ± 0.032,0.555 ± 0.044,–,–
Cn1c(=O)c2c(ncn2CC2OCCO2)n(C)c1=O [Doxofylline],0.248 ± 0.0076,0.302 ± 0.015,0.259 ± 0.01,0.197 ± 0.017,0.179 ± 0.011,0.158 ± 0.0092,0.476 ± 0.018,0.469 ± 0.035,0.408 ± 0.0051,0.334 ± 0.01,–,–,–
CN[C@@H]1[C@@H](O)[C@@H](O[C@@H]2[C@@H](O)[C@H](O[C@H]3OC(CN)=CC[C@H]3N)[C@@H](N)C[C@H]2N)OC[C@]1(C)O [Sisomicin sulfate],0.0439 ± 0.00085,0.04797 ± 0.00015,0.0404 ± 0.00055,0.0483 ± 0.00072,0.0422 ± 0.00046,0.0657 ± 0.002,0.075 ± 0.0066,0.107 ± 0.055,0.231 ± 0.15,0.3071 ± 0.0019,–,–,–
CC(=O)Oc1cc(C(C)C)c(OCCN(C)C)cc1C [Moxisylyte hydrochoride],0.219 ± 0.0037,0.245 ± 0.055,0.273 ± 0.0074,0.179 ± 0.017,0.155 ± 0.003,0.14 ± 0.00075,0.297 ± 0.046,0.441 ± 0.041,0.41 ± 0.0064,0.242 ± 0.13,0.533 ± 0.029,–,–
Cc1ccccc1OCC(O)CO (stereo not drawn) [Mephenesin],0.258 ± 0.0026,0.286 ± 0.0091,0.261 ± 0.016,0.209 ± 0.016,0.184 ± 0.0048,0.14 ± 0.0045,0.416 ± 0.023,0.45 ± 0.025,0.413 ± 0.0097,0.373 ± 0.0043,–,–,–
c1ccc2c(c1)CCCC2C1=NCCN1 (stereo not drawn) [Tetrahydrozoline hydrochloride],0.237 ± 0.0097,–,–,–,–,–,0.435 ± 0.062,0.437 ± 0.03,0.4131 ± 0.0035,0.343 ± 0.01,0.479 ± 0.063,0.203 ± 0.018,0.226 ± 0.031
O=c1[nH]c(=O)n([C@H]2C[C@H](O)[C@@H](CO)O2)cc1F [Floxuridine],0.0553 ± 0.00059,–,–,–,–,–,0.088 ± 0.0059,0.0873 ± 0.011,0.387 ± 0.0052,0.0748 ± 0.0061,0.356 ± 0.0098,0.129 ± 0.0019,0.165 ± 0.0032
OC(c1cc(C(F)(F)F)nc2c(C(F)(F)F)cccc12)C1CCCCN1 (stereo not drawn) [Mefloquine hydrochloride],0.0408 ± 0.00093,–,–,–,–,–,0.0511 ± 0.0036,0.055 ± 0.0046,0.199 ± 0.23,0.0512 ± 0.00055,0.04863 ± 0.00045,0.0464 ± 0.00035,0.0483 ± 0.0032
COc1cc(-c2ccc(=O)[nH]n2)ccc1OC(F)F [Zardaverine],0.14 ± 0.0036,–,–,–,–,–,0.211 ± 0.014,0.162 ± 0.014,0.401 ± 0.0082,0.35 ± 0.011,0.442 ± 0.044,0.16 ± 0.012,0.176 ± 0.018
C[C@H](N[C@@H](CCc1ccccc1)C(=O)O)C(=O)N1CCC[C@H]1C(=O)O [Enalaprilat dihydrate],0.228 ± 0.0039,–,–,–,–,–,0.259 ± 0.063,0.31 ± 0.094,0.411 ± 0.011,0.308 ± 0.022,0.638 ± 0.025,0.21 ± 0.013,0.216 ± 0.022
CCCCN(CCCC)CCCOC(=O)c1ccc(N)cc1 [Butacaine],0.2003 ± 0.0014,–,–,–,–,–,0.275 ± 0.029,0.445 ± 0.06,0.408 ± 0.013,0.337 ± 0.019,0.474 ± 0.038,0.182 ± 0.0067,0.208 ± 0.016
CC1CCc2cc(F)cc3c(=O)c(C(=O)O)cn1c23 (stereo not drawn) [Flumequine],0.0491 ± 0.00083,–,–,–,–,–,0.059 ± 0.0029,0.0732 ± 0.0099,0.0543 ± 0.0034,0.05097 ± 0.00047,0.0527 ± 0.00046,0.0826 ± 0.0024,0.0692 ± 0.0075
c1coc(CNc2ncnc3nc[nH]c23)c1 [6-Furfurylaminopurine],0.252 ± 0.0041,–,–,–,–,–,0.341 ± 0.068,0.43 ± 0.043,0.405 ± 0.0075,0.365 ± 0.0057,0.44 ± 0.022,0.209 ± 0.011,0.221 ± 0.024
Oc1c(I)cc(Cl)c2cccnc12 [Clioquinol],0.0473 ± 0.0055,0.0429 ± 0.0016,0.0409 ± 0.00085,0.0461 ± 0.0025,0.0417 ± 0.00053,0.0513 ± 0.0023,0.0601 ± 0.0098,0.0661 ± 0.016,0.0741 ± 0.02,0.0669 ± 0.011,–,–,–
O=c1[nH]cnc2c1ncn2[C@H]1CC[C@@H](CO)O1 [Didanosine],0.18 ± 0.011,–,–,–,–,–,0.157 ± 0.0043,0.165 ± 0.013,0.425 ± 0.0085,0.225 ± 0.019,0.503 ± 0.045,0.18 ± 0.011,0.196 ± 0.048
CC(C(=O)O)c1ccc(C(=O)c2cccs2)cc1 (stereo not drawn) [Suprofen],0.2321 ± 0.0022,–,–,–,–,–,0.368 ± 0.056,0.365 ± 0.054,0.382 ± 0.01,0.3826 ± 0.0029,0.605 ± 0.029,0.213 ± 0.0048,0.196 ± 0.029
